In PubChem BioAssay:
“And” between values parts separate entries of the source, which are not always exact repeats. Equal values may be shown once. The source made the active and inactive calls.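 Rule for the calls, unless noted: active = compounds whose cell count with miR-34 switched on is under 0.7 times the count with it off; inactive = the rest.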

How the values were obtained:
[1] = tested on: Aerobactin synthetase IucA (Klebsiella pneumoniae); assay: inhibition of K. pneumoniae IucA enzyme – biochemical, Tocris library, absorbance (AID 1345561; call rule not given here;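 note: 100% = enzyme without compound and 0% = no enzyme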); conditions: purified IucA enzyme assay, absorbance (OD) read-out; stronger effect = lower value;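 tested at 8 µM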
[2] = viability loss with induced miR-34 in A549 – imaging, A549 dox-inducible miR-34, nuclei and caspase counts, primary screen (AID 1347080); conditions: A549 miR-34 inducible, Hoechst nuclei count, 48 h
[3] = galactose survival enhancers in mitochondrial complex I cybrids – cell-based, galactose medium, ATP luminescence, primary screen (AID 1645843;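 active = z-score of at least 1.8 in each of two replicates, scored against plate mean and spread of sample wells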;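 note: positive z means more ATP and so rescue of galactose-driven cybrid death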); conditions: complex I mutant cybrid cells, 72 h, stronger effect = higher value
[4] = stronger effect = lower value, cell number ratio, induced over uninduced
[5] = measured here: relative caspase fold change +Dox/-Dox
[6] = measured here: total cells with miR-34 induction, stronger effect = lower value
[7] = measured here: total cells without miR-34 induction

| Compound | remaining activity [1] | fold change [2, 4] | fold change [2, 5] | cell count [2, 6] | cell count [2, 7] | z-score [3] |
| --- | --- | --- | --- | --- | --- | --- |
| OC[C@H]1NC[C@@H](O)[C@@H](O)[C@@H]1O | 123% (inactive) | 0.958 (inactive) and 0.973 (inactive) | 0.787 and 0.709 | 4950 and 9630 | 5160 and 9890 | -0.17 (inactive) |
| COc1ccc(-c2nc(C(=O)N3CCN(C)CC3)sc2-c2ccc(OC)cc2)cc1 | 116% (inactive) | 0.946 (inactive) and 0.989 (inactive) | 2.48 and 0.892 | 5370 and 9040 | 5680 and 9140 | -0.66 (inactive) |
| Cc1nc2c(c(=O)[nH]1)CSCC2 | 100% (inactive) | 0.983 (inactive) | 1.6 | 9080 | 9230 | -0.035 (inactive) |
| CCC(=O)OCN1C(=O)C=CC1=O | 92.2% (inactive) | 0.956 (inactive) | 1.17 | 9240 | 9660 | -0.205 (inactive) |
| CN(C)C(=O)C(=O)c1cn(C)c2cc(Cl)c(C(=O)N3CCC(Cc4ccc(F)cc4)CC3)cc12 | 118% (inactive) | 1.09 (inactive) | 0.88 | 4920 | 4530 | -0.96 (inactive) |
| N[C@@H](C(=O)O)[C@@H](OCc1ccccc1)C(=O)O (racemic) | 110% (inactive) | 0.921 (inactive) | 1.02 | 8010 | 8700 | 0.315 (inactive) |
| CSc1nc(NC2CCCC2)c([N+](=O)[O-])c(NC2CCCC2)n1 | 104% (inactive) | 0.932 (inactive) | 1.24 | 7100 | 7620 | -0.215 (inactive) |
| Cc1ccc(OC[C@@H](O)[C@H](C)NC(C)C)c2c1CCC2 | 82.6% (inactive) | 0.94 (inactive) | 1.07 | 8280 | 8800 | -0.36 (inactive) |
| NC(C(=O)O)c1ccc(C(=O)O)c(C(=O)O)c1 (stereo not given) | 109% (inactive) | 0.922 (inactive) | 0.667 | 8080 | 8760 | 0.13 (inactive) |
| Cc1cc2nc3c(=O)[nH]c(=O)nc-3n(C)c2cc1C=O | 110% (inactive) | 1.04 (inactive) | 1.31 | 8790 | 8430 | -0.69 (inactive) |
| N#Cc1ccccc1OCC(O)CNCCNC(=O)Nc1ccccc1 (stereo not given) | 118% (inactive) | 0.847 (inactive) | 1.36 | 8970 | 10600 | -0.64 (inactive) |
| COc1ccc2[nH]c(-c3ccccc3)c(CCNC(C)=O)c2c1 | 99.3% (inactive) | 0.991 (inactive) | 0.88 | 7770 | 7840 | -0.185 (inactive) |
| c1ccc2nc(C3=NCCN3)cnc2c1 | 98.4% (inactive) | 0.983 (inactive) | 0.854 | 9150 | 9300 | 0.085 (inactive) |
| CCOC(=O)NC[C@H](Cc1ccc(OCCc2nc(-c3ccccc3)oc2C)cc1)N/C(C)=C\C(=O)c1ccc(C(F)(F)F)cc1 | 105% (inactive) | 1.05 (inactive) | 1.05 | 5130 | 4910 | -0.305 (inactive) |
| COc1cc(/C=C/c2ccc(OC)cc2OC)cc(OC)c1 | 117% (inactive) | 0.956 (inactive) and 0.973 (inactive) | 1.53 and 0.719 | 1820 and 3000 | 1910 and 3090 | -0.41 (inactive) |
| CC(=O)OCCNC(=O)c1cccnc1 | 106% (inactive) | 0.936 (inactive) | 0.614 | 9480 | 10100 | 0.15 (inactive) |
| COC(=O)C1=C(C)NC(C)=C(C(=O)OCCCN2CCC(c3ccccc3)(c3ccccc3)CC2)[C@@H]1c1cccc([N+](=O)[O-])c1 | 109% (inactive) | 1.06 (inactive) | 1.28 | 310 | 292 | -0.83 (inactive) |
| C[C@@H](CN1CCC(n2c(=O)[nH]c3cc(Cl)ccc32)CC1)NC(=O)c1ccc2ccccc2c1 | 106% (inactive) | 1.11 (inactive) | 0.89 | 3940 | 3560 | -1.04 (inactive) |
| C/C=C1/C(=O)C[C@H]2[C@@H]3CCC4=CC(=O)CC[C@]4(C)[C@H]3CC[C@]12C | 104% (inactive) | 0.844 (inactive) | 3.69 | 6570 | 7790 | -0.33 (inactive) |
| O=C(NCCCCN1CCN(c2cccc(Cl)c2Cl)CC1)c1ccc2c(c1)Cc1ccccc1-2 | 111% (inactive) | 0.929 (inactive) | 1.33 | 8390 | 9030 | -0.17 (inactive) |
| COc1oc(=O)c2cc(N)ccc2c1Cl | 95.9% (inactive) | 0.989 (inactive) | 1.44 | 8640 | 8740 | -0.37 (inactive) |
| CNC(=O)Oc1ccc2c(c1)C1(C)CCN(C)C1N2C (stereo not given) | 128% (inactive) | 0.943 (inactive) | 1.32 | 9440 | 10000 | -1 (inactive) |
| CC#CCOC(=O)C1=CCCN(C)C1 | 109% (inactive) | 0.936 (inactive) | 0.732 | 8580 | 9170 | -0.46 (inactive) |
| Cc1ccc(S(=O)(=O)NCc2ccccc2)cc1 | 121% (inactive) | 0.861 (inactive) | 0.767 | 8330 | 9670 | -0.21 (inactive) |
| C[C@]12CC[C@@H]3c4ccc(O)cc4C[C@@H](CCCCCCCCCS(=O)CCCC(F)(F)C(F)(F)F)C3[C@@H]1CC[C@@H]2O (stereo not given in full) | 117% (inactive) | 0.929 (inactive) | 0.852 | 6320 | 6800 | 0.9 (inactive) |
| N=C(CC(O)COc1ccccc1-c1ccccc1)N1CCCCC1 (stereo not given) | 113% (inactive) | 0.933 (inactive) | 0.891 | 6170 | 6610 | -0.28 (inactive) |
| CCCn1c(=O)c2[nH]c(-c3ccccc3)nc2n(CCC)c1=O | 113% (inactive) | 1.13 (inactive) | 0.687 | 4790 | 4230 | -0.115 (inactive) |
| C[C@@]1(O)[C@H](O)[C@@H](CO)O[C@H]1n1cnc2c(NC3CCCC3)nc(Cl)nc21 | 118% (inactive) | 1.01 (inactive) | 1.12 | 7690 | 7600 | 0.755 (inactive) |

| Compound | remaining activity [1] | fold change [2, 4] | fold change [2, 5] | cell count [2, 6] | cell count [2, 7] | z-score [3] |
| --- | --- | --- | --- | --- | --- | --- |
| Nc1nc2c(nc(Br)n2[C@@H]2O[C@@H]3COP(=O)(O)O[C@H]3[C@H]2O)c(=O)[nH]1 | 113% (inactive) | 0.972 (inactive) | 0.761 | 9650 | 9930 | -0.25 (inactive) |
| COc1ccc(-c2nc(-c3ccc(-c4cccc(Cl)c4)o3)[nH]c2-c2ccc(OC)cc2)cc1 | 125% (inactive) | 0.932 (inactive) and 1.97 (inactive) | 1.76 and 0.641 | 4720 and 2100 | 5060 and 1060 | -0.15 (inactive) |
| COC(=O)c1sccc1S(=O)(=O)Nc1ccc(Nc2ccccc2)cc1OC | 87.9% (inactive) | 0.862 (inactive) | 1.31 | 6450 | 7480 | -0.495 (inactive) |
| CN(C)[C@@H]1CCc2[nH]c3ccc(NC(=O)c4ccc(F)cc4)cc3c2C1 | 77.6% (inactive) | 0.87 (inactive) | 1.77 | 8840 | 10200 | 0.495 (inactive) |
| OC(CN1CCNCC1)Cn1c2ccc(Br)cc2c2cc(Br)ccc21 (stereo not given) | 103% (inactive) | 1.43 (inactive) | 0.602 | 284 | 198 | -0.705 (inactive) |
| CC(=O)NC1=NN(C(C)=O)C(C)(c2ccccc2)S1 (stereo not given) | 109% (inactive) | 1.17 (inactive) | 2.25 | 1640 | 1400 | -0.275 (inactive) |
| CC(C)Oc1cccc(-n2c(CCc3c[nH]c4ccc(Br)cc34)nc3ccccc3c2=O)c1 | 110% (inactive) | 1.07 (inactive) | 0.884 | 6620 | 6200 | -1.18 (inactive) |
| Cc1ccccc1N1CCN(S(=O)(=O)CC23CCC(C[C@@H]2NC(=O)[C@@H](N)CCS(C)(=O)=O)C3(C)C)CC1 (stereo not given in full) | 82.6% (inactive) | 0.868 (inactive) | 1.54 | 7420 | 8540 | -0.14 (inactive) |
| N[C@H](C(=O)O)c1ccc(C(=O)O)c(C(=O)O)c1 | 126% (inactive) | 0.986 (inactive) | 0.559 | 9860 | 10000 | -0.145 (inactive) |
| CC(C)[C@H]1c2ccc(F)cc2CC[C@@]1(CCN(C)CCCc1nc2ccccc2[nH]1)OC(=O)C1CC1 | 104% (inactive) | 0.792 (inactive) | 1.77 | 263 | 332 | -0.705 (inactive) |
| CCCCNC(=O)[C@@H]1Cc2ccccc2N1C(=O)[C@@H](N)CC | 110% (inactive) | 0.978 (inactive) | 1.76 | 9030 | 9230 | 0.245 (inactive) |
| CC(O)(C(=O)Nc1ccc(S(=O)(=O)c2ccccc2)cc1)C(F)(F)F (stereo not given) | 125% (inactive) | 0.907 (inactive) and 0.921 (inactive) | 1.29 and 0.986 | 4820 and 7390 | 5310 and 8020 | -0.32 (inactive) |
| CC1(C)C[C@@H]1C(=O)N/C(=C\CCCCSC[C@@H](N)C(=O)O)C(=O)O | 102% (inactive) | 0.976 (inactive) | 1.46 | 9200 | 9420 | -0.005 (inactive) |
| Cc1cc(/C(=C\Nc2ccc(Cl)cc2)C(=O)Nc2ccc(Cl)cc2)on1 | 122% (inactive) | 0.913 (inactive) | 0.914 | 7920 | 8680 | 0.03 (inactive) |
| Oc1ccc(-c2nc3cc(O)cc(Br)c3o2)cc1 | 98.9% (inactive) | 0.904 (inactive) | 1.67 | 8500 | 9400 | 0.775 (inactive) |
| CC(C)(C)c1cc(C(=O)/C=C/c2ccc(C(=O)O)cc2)cc(C(C)(C)C)c1 | 108% (inactive) | 1.11 (inactive) | 1.56 | 1370 | 1240 | -0.69 (inactive) |
| COc1ccc(NS(=O)(=O)c2ccc(I)cc2)cc1N1CCN(C)CC1 | 112% (inactive) | 0.956 (inactive) | 0.589 | 6570 | 6870 | -0.545 (inactive) |
| O=C1C(c2ccccn2)=[N+]([O-])c2ccccc21 | 123% (inactive) | 0.941 (inactive) | 0.616 | 8260 | 8780 | -0.62 (inactive) |
| CC(C)c1ccc(C(=O)c2cccs2)c(SCCCCCCCCN(C)C)n1 | 107% (inactive) | 1.16 (inactive) | 1.04 | 3590 | 3100 | -1.04 (inactive) |
| O=[N+]([O-])c1cc(Cl)ccc1S(=O)(=O)N1CCN(Cc2ccccc2)CC1 | 110% (inactive) | 0.93 (inactive) | 1.18 | 8490 | 9130 | -0.68 (inactive) |
| CC(N)=NCCCC[C@H](N)C(=O)O | 91.3% (inactive) | 0.958 (inactive) | 0.902 | 8960 | 9350 | 0.135 (inactive) |
| O=C1CC2(CCCC2)CC(=O)N1CCCCNCC1COc2ccccc2O1 (stereo not given) | 102% (inactive) | 0.892 (inactive) | 0.89 | 8660 | 9710 | -1.01 (inactive) |
| O/N=C/c1ccc(-c2ccc(O)c(F)c2)c(Cl)c1O | 117% (inactive) | 0.891 (inactive) | 1.26 | 7880 | 8840 | -0.63 (inactive) |
| CN(CCc1ccc(Cl)c(Cl)c1)CCN1CCCC1 | 108% (inactive) | 1.01 (inactive) | 0.63 | 8830 | 8750 | -1.06 (inactive) |
| COC(=O)/C=C/c1cccc(N(Cc2ccc(-c3ccc(N(C)C)cc3)cc2)C(=O)C2CCCCC2)c1 | 97.3% (inactive) | 0.926 (inactive) | 1.8 | 7630 | 8240 | 0.225 (inactive) |
| CC[N+](C)(CC)CC(=O)Nc1c(C)cccc1C | 109% (inactive) | 0.963 (inactive) | 0.801 | 8930 | 9270 | 0.265 (inactive) |
| CCn1c(=O)[nH]c2ccccc21 | 111% (inactive) | 0.854 (inactive) | 1.07 | 7770 | 9100 | -0.455 (inactive) |
